Assay outcomes: PubChem, National Center for Advancing Translational Sciences (NCATS)
Hits are enriched below; roughly 9.5% of the tested compounds scored in any of these assays.
Pf growth 48h: P. falciparum growth inhibition at 48 hours (one generation) | P. falciparum luciferase growth in erythrocytes, 48 h | Potency, µM (top dose mostly 28.7 µM), for inactives: at the highest dose activity change, negative = inhibition, actives largely listed as inhibitors | 310,000 tested, 5.9% active | AID 504832; also: % is scaled to controls: 0 for no effect and ±100 for the full control effect
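Erythrocytes infected with P. falciparum carrying an integrated firefly luciferase reporter (2% hematocrit, 0.1% parasitemia final) were exposed to compounds in RPMI 1640 with 0.5% Albumax at 37 C, 5% CO2. Growth inhibition was scored as reduced luminescence.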
SARS PLP yeast: blocks SARS-CoV papain-like protease in a yeast assay; Potency, µM (top dose mostly 32.9 µM), for inactives: at the top dose activity, positive = growth rescue, most hits filed as activators; S. cerevisiae expressing SARS-CoV PLpro, growth rescue; 330,000 tested, 0.19% active; AID 485353; calls by dose curve; also: 0% is about no effect; nearly all actives have a fitted effect of over 55% in size
NS1 inh: influenza NS1 inhibition; Potency, µM (top dose mostly 46.1 µM), for inactives: at the highest dose activity, positive = more growth; 270,000 tested, 0.4% active; AID 2326; calls by dose curve; also: actives are rising curves; nearly all actives have a fitted effect of over 50% in size
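Growth recovery, yeast-based: influenza A NS1 expressed in S. cerevisiae causes slow growth, and suppressors are detected by OD600. The parent strain without NS1 is used as positive control.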
RE007 growth inh: less growth of the S. pombe RE007 Vpr strain. S. pombe RE007 Vpr strain, BacTiter-Glo ATP luminescence, 24 h. Potency, µM (highest dose often 92.2 µM), without a hit: top-dose activity change, negative = less growth, actives largely listed as inhibitors. 360,000 tested, 0.21% active; active = well fitted falling curve with a large enough effect; inconclusive = small, poorly fitted or top-dose-only effect; inactive = no such curve, though single readings can be large or run the other way; also: % is scaled to controls: 0 for no effect and ±100 for the full control effect; nearly all actives have a fitted effect of over 50% in size
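Fission yeast strain RE007, carrying one chromosomally integrated HIV-1 vpr copy, was seeded at OD 0.01 in PMG+AL medium with 23 nL pinned compound. After 24 h at 30 °C and 99% humidity, viability was read by BacTiter-Glo luminescence.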
Pf growth 96h: P. falciparum growth inhibition at 96 hour, primary screen for plastid delayed-death inhibitors | P. falciparum luciferase reporter growth, 96 h | Potency, µM (series often up to 28.7 µM), without a hit: at the highest dose activity change, negative = inhibition, usual class: inhibitors | 320,000 tested, 6.9% active; also: % is scaled to controls: 0 for no effect and ±100 for the full control effect
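Two parasite generations (96 h, 37 C, 5% CO2) of compound exposure in infected erythrocytes (0.05% parasitemia, 2% hematocrit). Luciferase-reporter P. falciparum; decreased luminescence indicates inhibited growth, aimed at apicoplast-acting delayed death.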
* marks the source's active call; other numbers are inactive results; [ ] = another dose, or the depositor's remark. Unless noted, calls follow the shape of the dose curve; as a rule, active = well fitted inhibition curve with a large enough effect; inconclusive = small, poorly fitted or top-dose-only effect, or another doubt; inactive = no such curve, though single readings can be large or run the other way. Potency is read from the fitted curve at half-maximal effect.

How did Cc1ccc(/C=N/NC(=O)CSc2nc3ccccc3c(=O)n2-c2ccccc2C)s1 do in these assays?
Pf growth 48h: -30%; SARS PLP yeast: 14%; NS1 inh: 4%; RE007 growth inh: -11%; Pf growth 96h: 12µM*

What do the screens show for `O=C(CCc1nc2ccccc2[nH]1)NCc1ccc2c(c1)OCO2`?
Pf growth 48h: 8%; SARS PLP yeast: 4%; NS1 inh: 4%; RE007 growth inh: -5%; Pf growth 96h: -14%

What do the screens show for `CCCN1CCC(CCOc2ccccc2)(C(=O)OCC)CC1`?
Pf growth 48h: 3%; SARS PLP yeast: 3%; NS1 inh: 9%; RE007 growth inh: 4%; Pf growth 96h: inconclusive

How did CCN1C(=O)[C@@H]2[C@@H](c3ccc(-c4ccc(C(C)=O)cc4)c(OC)c3)N3CCCC[C@@]3(C(=O)OC)[C@@H]2C1=O do in these assays?
Pf growth 48h: 2.9µM*; SARS PLP yeast: -7%; RE007 growth inh: 2%; Pf growth 96h: 9.3µM*

What do the screens show for `COC(=O)CC(NC(=S)NC(=O)c1ccccc1)c1ccc(Br)cc1` (stereo not given)?
Pf growth 48h: inconclusive; SARS PLP yeast: 0%; NS1 inh: 16%; RE007 growth inh: -1%; Pf growth 96h: inconclusive

How did O[C@@H]1CN(Cc2cccs2)[C@@H](c2ccccc2)C[C@H]1n1cc(-c2ccc(F)cc2)nn1 do in these assays?
RE007 growth inh: -4%

Results for CC1CN(C(=O)c2ccc(-c3cccc(C(F)(F)F)c3)o2)CC(C)O1 (stereo not given) ?
Pf growth 48h: 13µM*; SARS PLP yeast: 0%; RE007 growth inh: -8%; Pf growth 96h: inconclusive

Results for C/C(=C(/CCO)SS/C(CCO)=C(\C)N(C=O)Cc1cnc(C)nc1N)N(C=O)Cc1cnc(C)nc1N ?
Pf growth 48h: -7%; Pf growth 96h: inconclusive

How did O=C(Nc1cccc(-c2ccc(N3CCOCC3)nn2)c1)c1ccc(F)cc1F do in these assays?
Pf growth 48h: 60%; SARS PLP yeast: -2%; RE007 growth inh: 6%; Pf growth 96h: 53%

What do the screens show for `CC(C)C(=O)C1=Cc2cc([N+](=O)[O-])ccc2OC1N1CCOCC1` (stereo not given)?
Pf growth 48h: 180%; SARS PLP yeast: -11%; NS1 inh: -64%; RE007 growth inh: -13%; Pf growth 96h: -27%

Results for CCCCCCN(C(=O)CCCCCN1C(=O)NC(c2ccccc2)C(C(=O)OCc2ccccc2)=C1C)C(C(=O)NCCCC)c1ccc(OCC(=O)OC)c(C(=O)OC)c1 (stereo not given) ?
Pf growth 48h: 2.1µM*; SARS PLP yeast: 1%; NS1 inh: 16%; Pf growth 96h: 3.3µM*

Results for COc1ccc(N2CCN(Cc3cc(=O)oc4cc(C)c(Cl)c(C)c34)CC2)cc1 ?
Pf growth 48h: 4.1µM*; SARS PLP yeast: -3%; NS1 inh: -9%; RE007 growth inh: -2%; Pf growth 96h: -21%

What do the screens show for `CN(Cc1cn(Cc2ccc(Cl)cc2)nn1)C1CN(Cc2cn(Cc3ccc(Cl)cc3)nn2)S(=O)(=O)C1` (stereo not given)?
RE007 growth inh: -13%

Results for Cc1oc(-c2ccc(Cl)cc2)nc1CN1CCCC(C(=O)NC2CC2)C1 (stereo not given) ?
Pf growth 48h: 0%; SARS PLP yeast: -2%; NS1 inh: -5%; RE007 growth inh: -22%; Pf growth 96h: inconclusive

What do the screens show for `CCOC(=O)C1(Cc2ccccc2C)CCCN(C(=O)c2ccnn2C)C1` (stereo not given)?
Pf growth 48h: -31%; SARS PLP yeast: 0%; NS1 inh: -6%; RE007 growth inh: -6%; Pf growth 96h: inconclusive

Results for CN(C)c1ccc(NC(=S)NC23CC4CC(CC(C4)C2)C3)cc1 ?
Pf growth 48h: 5.2µM*; SARS PLP yeast: 1%; NS1 inh: -10%; RE007 growth inh: -6%; Pf growth 96h: 0.59µM*

How did CCOc1ccc(C(C)NC(=O)c2ccccc2OCc2c(C)noc2C)cc1OCC (stereo not given) do in these assays?
Pf growth 48h: inconclusive; SARS PLP yeast: -2%; NS1 inh: 1%; RE007 growth inh: 0%; Pf growth 96h: 6.6µM*

How did Cc1ccc(NC(=O)C2CCN(S(=O)(=O)c3ccc4c(c3)NC(=O)C(C)S4)CC2)c(Cl)c1 (stereo not given) do in these assays?
Pf growth 48h: 10µM*; SARS PLP yeast: -1%; NS1 inh: -11%; RE007 growth inh: -6%; Pf growth 96h: inconclusive

How did CC(Oc1cccc(Cl)c1)C(=O)Nc1ccc(S(=O)(=O)N(C)C2CCN(C)CC2)cc1 (stereo not given) do in these assays?
Pf growth 48h: 9.3µM*; SARS PLP yeast: -5%; RE007 growth inh: 9%; Pf growth 96h: inconclusive

Results for CCCCCC/C(=N/O)c1ccccn1 ?
Pf growth 48h: 12µM*; SARS PLP yeast: -23%; NS1 inh: -269%; RE007 growth inh: inconclusive; Pf growth 96h: inconclusive

Results for CCN(C[C@H]1N[C@@](C)(C(=O)OC)[C@H]2C(=O)N(C)C(=O)[C@@H]12)S(=O)(=O)c1ccc(F)cc1 ?
SARS PLP yeast: -3%; RE007 growth inh: 12%

How did COc1cc(OC)cc(-c2c(-c3cccs3)c3cc(Br)ccc3n2C)c1 do in these assays?
Pf growth 48h: inconclusive; SARS PLP yeast: -18%; RE007 growth inh: -1%; Pf growth 96h: inconclusive

How did COC1CC(N)C2OC(c3ccccc3)OCC2O1 (stereo not given) do in these assays?
RE007 growth inh: -1%

What do the screens show for `Nc1cc(Cl)nc(N/N=C/c2ccccc2[N+](=O)[O-])n1`?
Pf growth 48h: 130%; SARS PLP yeast: 6%; NS1 inh: 9%; RE007 growth inh: -3%; Pf growth 96h: 6.6µM*

How did COc1ccccc1CNC(=O)CN1C(=O)NC2(CCC(C)CC2)C1=O (stereo not given) do in these assays?
SARS PLP yeast: 4%; RE007 growth inh: -4%

How did Cc1[nH]c2ccccc2c1C(=O)CN1CCN(C2CCCCC2)CC1 do in these assays?
Pf growth 48h: inconclusive; SARS PLP yeast: 9%; NS1 inh: -4%; Pf growth 96h: -20%

What do the screens show for `C/C(CC(=O)N(C(C)C)C(C)C)=N\NC(=O)COc1ccc(Cl)cc1Cl`?
Pf growth 48h: -1%; SARS PLP yeast: 2%; RE007 growth inh: -18%; Pf growth 96h: 276%

Results for Cc1cc(NC(=O)CN2CCc3ccccc3C2)nc2c1c(=O)oc1ccccc12 ?
Pf growth 48h: 10µM*; SARS PLP yeast: -3%; NS1 inh: -33%; RE007 growth inh: -14%; Pf growth 96h: inconclusive

How did CC(C)(C)c1ccc(S(=O)(=O)NC(=O)C2(C)CCN2C(=O)C2CC2)cc1 (stereo not given) do in these assays?
RE007 growth inh: 48%

How did COc1cccc(N2CCN(C3CC(=O)N(c4ccc(Cl)c(Cl)c4)C3=O)CC2)c1 (stereo not given) do in these assays?
Pf growth 48h: 5%; SARS PLP yeast: -25%; NS1 inh: 2%[9.22 µM]; RE007 growth inh: 35µM*

Results for CN(C)/C=N/c1c(C(=O)NCc2ccccc2)nnn1Cc1ccccc1 ?
Pf growth 48h: 2.6µM*; SARS PLP yeast: -5%; NS1 inh: -2%; RE007 growth inh: 10%; Pf growth 96h: 8%
